Outcome data for 40 molecules are collected here from PubChem BioAssay (NCATS).

Structures are written as SMILES. Calls of active or inactive are those of the source. The call rests on the fitted dose curve; in most records, active means well fitted curve in the direction sought with a large enough effect; inconclusive means small, poorly fitted or top-dose-only effect, or effect the other way, or another doubt; inactive means no such curve, though single readings can be large or run the other way.

A short description of this experiment: Inducers of the Endoplasmic Reticulum Stress Response (ERSR) in human glioma: Validation (AID 504836). The following applies: human glioma cells, ER stress response reporter; series mostly up to 38.3 µM. The procedure, abridged: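 ERSR induction read as luciferase luminescence (Bright-Glo, 10 min at room temperature) in stably transfected human U87-MG glioma cells exposed to compounds for 16 h, using GRP78 as sensor.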
In the case of `C(=C\c1ccccc1)/CN1CCN(C(c2ccccc2)c2ccccc2)CC1`, the result was inactive. In the case of `CCOC(=O)C1=C[C@]2(CC)CCCN3CCc4c(n1c1ccccc41)[C@@H]32` it was “inactive”; in that of `COc1ccc2c(c1OC)C(=O)O[C@@H]2[C@H]1c2c(cc3c(c2OC)OCO3)CCN1C`, “inactive”. Consider `CCC(=O)c1ccc2c(c1)N(CCCN(C)C)c1ccccc1S2`, for which the molecule was called inactive. As for `CCCC(C(=O)OCCN(CC)CC)(c1ccccc1)c1ccccc1`, the entry is “inactive”; as for `COc1ccc(CN(CCN(C)C)c2ccccn2)cc1`, “inactive”. In the case of `NC1=NCC2c3ccccc3Cc3ccccc3N12` (stereo not given) it was “inactive”. In the case of `C[C@]12C=CC(=O)C=C1CC[C@H]1[C@@H]3C[C@@H](O)[C@](O)(C(=O)CO)[C@@]3(C)C[C@H](O)[C@@]12F` it was “inactive”. Regarding `CC1=C(C)C(=O)C(CCCCC#CCCCC#CCO)=C(C)C1=O`, the molecule was classed as inactive. As for `CCCOc1ccccc1-c1nc2n[nH]nc2c(=O)[nH]1`, the entry is “inactive”; as for `CN1CCC(=C2c3ccccc3CC(=O)c3sccc32)CC1`, “inactive”; as for `O=C(CCNNC(=O)c1ccncc1)NCc1ccccc1`, “inactive”. As to `C[C@]12CCC(=O)C=C1CC[C@@H]1[C@@H]2[C@@H](O)C[C@@]2(C)[C@H]1CC[C@]2(O)C(=O)CO`, the outcome was inactive. As for `O=C1N(c2ccccc2)c2ccccc2C1(Cc1ccncc1)Cc1ccncc1`, the entry is “inactive”; as for `COCC(=O)O[C@]1(CCN(C)CCCc2nc3ccccc3[nH]2)CCc2cc(F)ccc2[C@@H]1C(C)C`, “inactive”; as for `CC1=C(CC(=O)O)c2cc(F)ccc2/C1=C\c1ccc(S(C)=O)cc1` (stereo not given), “inactive”.

`OCCN1CCN(CCCN2c3ccccc3C=Cc3ccccc32)CC1`: the molecule was called inactive. In the case of `COCCOC(=O)C1=C(C)NC(C)=C(C(=O)OC/C=C/c2ccccc2)C1c1cccc([N+](=O)[O-])c1` (stereo not given) it was “inactive”; in that of `c1ccc([C@H]2CN3CCSC3=N2)cc1`, “inactive”; in that of `COC(=O)C1=C(C)NC(C)=C(C(=O)OC(C)(C)CN(C)CCC(c2ccccc2)c2ccccc2)C1c1cccc([N+](=O)[O-])c1` (stereo not given), “inactive”. In the case of `O=C(O)CP(=O)(O)O` it was “inactive”; in that of `O=C(Nc1ccc([N+](=O)[O-])cc1Cl)c1cc(Cl)ccc1O`, “inactive”. In the case of `O=C(c1ccc(F)cc1)C1CCN(CCn2c(=O)[nH]c3ccccc3c2=O)CC1` it was “inactive”; in that of `Cc1nc2sccn2c(=O)c1CCN1CCC(=C(c2ccc(F)cc2)c2ccc(F)cc2)CC1`, “inactive”; in that of `CNC[C@H](O)c1ccc(O)c(O)c1`, “inactive”.

Take `Nc1c2c(nc3ccccc13)CCCC2O` (stereo not given): the result was inactive. In the case of `Cc1ccc(=O)n(-c2ccccc2)c1`, the molecule was called inactive. In the case of `CN1CCN(C2Cc3ccccc3Sc3ccc(Cl)cc32)CC1` (stereo not given) it was “inactive”; in that of `NC(N)=NC(=O)c1nc(Cl)c(N)nc1N`, “inactive”. With `Clc1ccccc1C(c1ccccc1)(c1ccccc1)n1ccnc1`, the call was inactive. As for `COc1cc2c(cc1OC)-c1cc(=Nc3c(C)cc(C)cc3C)n(C)c(=O)n1CC2`, the entry is “inactive”.

With `CN(C)CC[C@@H](c1ccc(Cl)cc1)c1ccccn1`, the call was inactive. As for `Cn1cnc2c1c(=O)[nH]c(=O)n2C`, the entry is “inactive”.

On to `C#CCN(C)Cc1ccccc1`, for which the molecule was called inactive.

On to `CCOC(=O)C(C)(C)Oc1ccc(Cl)cc1`, for which the molecule was called inactive.

Turning to `CCN(CC)CCOCCOC(=O)C1(c2ccccc2)CCCC1`, the outcome was inactive. In the case of `Cc1cccc(C)c1NC(=O)C(C)N` (stereo not given) it was “inactive”. For `OCc1cc(C(O)CNCCCCCCOCCCCc2ccccc2)ccc1O` (stereo not given), the call was inactive. In the case of `NS(=O)(=O)c1cc2c(cc1Cl)NC(C1CC3C=CC1C3)NS2(=O)=O` (stereo not given) it was “inactive”; in that of `CC(C)(C)c1ccc(C(=O)CCCN2CCC(OC(c3ccccc3)c3ccccc3)CC2)cc1`, “inactive”.
